Laboratory results taken from PubChem BioAssay AID504558 (Broad Institute, 2011).
Out of some 350,000 compounds screened, about 2,400 (0.69%) were called active. No stated cut-off is given here; in the data, active means inhibition above about 41%; inconclusive means no clear call, values can overlap the other calls; inactive means below that. What follows is part of a selection rich in actives, with near analogues and random picks from the rest.

Test: EBV LMP1-driven NF-kappaB luciferase reporter inhibitors, primary screen, cell-based, luminescence, single point (AID 504558);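 further: 0% = neutral control wells and 100% = reference inhibitor control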
Conditions: LMP1-induced NF-kappaB luciferase reporter cells, at 12.5 µM, hits give high values

inhibition, inactive:
Cc1cc(Nc2ccc(C)c(C)c2)n2ncnc2n1 8.05%
CC(C)n1ncc2c(C(=O)N3CCN(Cc4cccs4)CC3)cc(C3CC3)nc21 -5.29%
COc1ccc(NC(=O)C/C(C)=N/NC(=O)c2cnccn2)cc1Cl 0.411%
COc1ccc(OC)c(-c2csc(-c3cccs3)n2)c1 0.747%
Cc1ccccc1C(=O)NC(=S)NC1CC1 2.37%
CN1OC[C@@H]2CN[C@H](c3ccc(-c4ccccc4)cc3)C[C@@H]21 -14.4%
CC(=O)c1ccc(S(=O)(=O)N2CCN(C(=O)/C=C/c3ccc4ccccc4n3)CC2)cc1 -1.62%
CCOC(=O)c1c(C)[nH]c(C)c1S(=O)(=O)NCCCc1ccco1 -0.931%
COCCCN1C(=O)C(CC(=O)NCc2cccs2)CC(C(=O)N2CCOCC2)=C1C (stereo not drawn) -3.59%
O=C(CCn1ccc([N+](=O)[O-])n1)Nc1nccs1 -2.16%
C[C@@H]1CN([C@@H](C)CO)C(=O)CCCn2nncc2CO[C@H]1CN(C)Cc1ccc(C(F)(F)F)cc1 -1.15%
C[C@@H]1CN([C@@H](C)CO)C(=O)c2c(c3ccccc3n2C)-c2ccccc2CO[C@H]1CN(C)C(=O)C1CC1 -4.84%
Cc1ccc(CN(C)C[C@@H]2OCc3cnnn3CCCC(=O)N([C@@H](C)CO)C[C@H]2C)cc1 0.256%
C=CCOc1cccc(C2C(C(=O)c3ccc(C)o3)=C(O)C(=O)N2CCN2CCOCC2)c1 (stereo not drawn) 1.89%
Cc1ccc(CCNC(=O)CN2C(=O)CSc3ccc(S(=O)(=O)N4CCOCC4)cc32)cc1 -9.19%
Cc1ccccc1C1=N/C(=C/c2cccnc2)C(=O)O1 3.85%
CC(=O)Nc1ccccc1NC(=O)c1cc(C)cc(C)c1 -2.05%
CCCN=C1N(C)C[C@@H]2[C@@H]3C(=O)N(Cc4ccccc4)C(=O)[C@@H]3[C@](C)(C(=O)OC)N12 -3.21%

inhibition, active:
O=C(CSc1ncnc2sccc12)N1CCN(C(=O)c2cccs2)CC1 69.5%
Cc1ccnc(NC(=O)Cn2ccc([N+](=O)[O-])n2)c1 53.9%
C=CC(=O)OCCOCCOCCOCCOC(=O)C=C 83.3%
O=C(NCc1ccccc1Cl)C1CCCN1S(=O)(=O)c1ccc(F)cc1 (stereo not drawn) 45.2%
Cc1ccccc1C(=O)N1CCN(c2ccc(NC(=O)c3cccs3)cc2)CC1 49.3%
